According to PMC4336329 (PLoS ONE, 2015):
Hit rate of the full screen: of about 310,000 compounds, about 14,000 (4.5%) showed an effect of 50% or more. Effects have a minus sign here. What follows is part of a selection rich in strong results, with near analogues and random picks from the rest.

Molecular target: human ether-à-go-go-related gene (hERG) potassium channel (human, UniProt Q12809)
Experiment: primary screen, population patch clamp on CHO cells stably expressing hERG; higher = less effect of the substance
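Also: peak tail current of the secondary pulse compared with the same well before compound.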

Sequence of human ether-à-go-go-related gene (hERG) potassium channel (Q12809 whole entry, looked up): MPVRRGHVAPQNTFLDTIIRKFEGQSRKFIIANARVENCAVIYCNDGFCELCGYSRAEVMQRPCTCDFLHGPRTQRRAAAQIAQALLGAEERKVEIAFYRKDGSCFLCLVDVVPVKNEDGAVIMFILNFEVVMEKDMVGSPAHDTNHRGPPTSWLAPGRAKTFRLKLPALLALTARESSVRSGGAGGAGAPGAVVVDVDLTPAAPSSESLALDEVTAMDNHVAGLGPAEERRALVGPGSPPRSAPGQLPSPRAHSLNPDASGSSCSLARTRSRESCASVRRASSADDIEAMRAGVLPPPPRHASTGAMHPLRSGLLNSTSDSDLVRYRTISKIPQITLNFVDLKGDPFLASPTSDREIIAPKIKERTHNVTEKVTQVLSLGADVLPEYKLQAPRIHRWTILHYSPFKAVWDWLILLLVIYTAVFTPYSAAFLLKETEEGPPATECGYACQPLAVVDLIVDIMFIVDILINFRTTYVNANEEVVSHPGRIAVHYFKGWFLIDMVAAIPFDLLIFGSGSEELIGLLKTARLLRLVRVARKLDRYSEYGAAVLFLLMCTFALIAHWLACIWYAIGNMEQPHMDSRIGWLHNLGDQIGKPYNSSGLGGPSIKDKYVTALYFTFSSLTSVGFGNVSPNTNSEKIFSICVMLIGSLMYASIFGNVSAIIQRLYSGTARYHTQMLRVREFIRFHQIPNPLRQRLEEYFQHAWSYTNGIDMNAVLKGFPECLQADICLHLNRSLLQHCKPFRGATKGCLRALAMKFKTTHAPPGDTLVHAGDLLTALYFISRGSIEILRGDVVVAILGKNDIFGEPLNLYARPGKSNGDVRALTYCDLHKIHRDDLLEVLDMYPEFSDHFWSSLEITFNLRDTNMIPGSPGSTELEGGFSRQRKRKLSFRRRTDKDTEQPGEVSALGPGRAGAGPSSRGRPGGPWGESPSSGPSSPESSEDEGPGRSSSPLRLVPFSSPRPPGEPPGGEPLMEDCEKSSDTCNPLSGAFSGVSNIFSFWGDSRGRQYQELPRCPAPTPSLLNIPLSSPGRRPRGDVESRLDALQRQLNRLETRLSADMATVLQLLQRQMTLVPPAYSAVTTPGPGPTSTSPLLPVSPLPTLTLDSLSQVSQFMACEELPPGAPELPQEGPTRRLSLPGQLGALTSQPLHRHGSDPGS

SMILES	hERG current change (%, negative = inhibition) at 10uM [%]
CCOC(=O)CN1C(=O)C(C)(C)Oc2ccc(C(=O)Nc3ccccc3OC)cc21	-6.76
O=C(CNCc1cccnc1)Nc1cc(C(F)(F)F)ccc1N1CCOCC1.O=C(O)C(=O)O	-67
COCCn1c(SCC(=O)Nc2nnc(C)s2)nnc1-c1ccncc1	-0.996
Cc1cc2c(cc1S(=O)(=O)Nc1c(C)cccc1C)n(C)c(=O)c(=O)n2C	-0.831
Cc1cc(C)cc(NC(=O)N2CCCC2C(=O)Nc2ccc(-n3cnnn3)c(C)c2)c1 (stereo not drawn)	-12.3
COc1ccc(OCc2cc(C(=O)N3CCN(C4CCCC4)CC3)no2)c(Cl)c1	-29.6
CCCCC(=O)NC(c1ccc(OC)c(OC)c1)c1c(O)ccc2ccccc12 (stereo not drawn)	-13.7
NC(=O)C1CCN(CC(=O)Nc2ccccc2Sc2ccc(Cl)cc2)CC1	-53.7
COc1cccc(C(=O)C2CCCN(Cc3cccn3-c3ccccn3)C2)c1 (stereo not drawn)	-76.5
Cn1c(Cn2c(=O)sc3ccccc32)nnc1SCc1ccccc1F	-19.9
Cc1ccc(CS(=O)(=O)c2ccc(C(=O)N3CCN(c4ccccn4)CC3)cc2[N+](=O)[O-])cc1	-43.9
CC(CN1CCOCC1)OC(=O)/C=C/c1ccccc1.Cl (stereo not drawn)	10.1
COc1ccc(NC(=O)CN(C)C(=O)c2ccc(N3CCCCC3)c([N+](=O)[O-])c2)cc1	-76.8
Cc1ccc(-c2nc(-c3ccccn3)sc2CC(=O)O)cc1	2.76
COc1ccc(OCC(=O)N2CCN(CC3CC4C=CC3C4)CC2)cc1 (stereo not drawn)	-26.6
O=C(CCN1C(=O)C2C3C=CC(C3)C2C1=O)N1CCN(c2ccc(F)cc2)CC1 (stereo not drawn)	-25.8
O=C(C[n+]1ccc(C(=O)NCc2ccccc2)cc1)c1ccc2c(c1)OCCO2.[Br-]	12.9
CN(C(=O)COC(=O)c1nc(Cl)ccc1Cl)c1ccccc1	17.6
C=CCSc1nnc2c(n1)OC(c1ccco1)Nc1ccccc1-2 (stereo not drawn)	-7.61
C=COCCn1c(-c2nonc2N)nc2ccccc21	-3.07
COc1ccc(/C=C/C(=O)NC(=S)NNC(=O)Cc2cccs2)cc1OC	17.9
CCOc1cc(/C=N/NC(N)=O)cc(Br)c1OCc1ccccc1	3.4
COc1ccc2cc(S(=O)(=O)Nc3ccccn3)ccc2c1	9.87
Cc1cccc(NC(=O)c2sc3nc4c(c(-c5ccco5)c3c2N)CCC4)c1	-3.19
